From PubChem BioAssay (EPA / NIEHS)
Results filed as inconclusive are left out. The source made the active and inactive calls. The calls were made as follows, unless noted: active = hit-call score of the fitted dose curve at least 0.9, where 1 is the maximum; inactive = score below 0.9.

Key:
[1] = ATG_NFI_CIS: Attagene CIS-FACTORIAL HepG2 Assay for human Nuclear Factor I (NFI) (AID 2282989); details: HepG2 cis-regulatory reporter, NFI response element transcription; actives raise or lower the signal
Outline: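 HepG2 cells transiently transfected with cis-element-driven multiplexed reporter transcription units, dosed for 24 h. Reporter mRNA quantified by RT-PCR, fluorescent labelling, HpaI digestion and capillary electrophoresis; bidirectional fit versus DMSO baseline.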

[2] = biological target: Myc proto-oncogene protein (Homo sapiens) (UniProt P01106); test: ATG_Myc_CIS: Attagene CIS-FACTORIAL HepG2 Assay for human Myelocytomatosis (Myc) Proto-Oncogene Transcription Factor (AID 2282990); details: HepG2, Attagene cis-reporter transcription factor activity; actives raise or lower the signal
Myc proto-oncogene protein (Homo sapiens), sequence (P01106 whole entry, looked up): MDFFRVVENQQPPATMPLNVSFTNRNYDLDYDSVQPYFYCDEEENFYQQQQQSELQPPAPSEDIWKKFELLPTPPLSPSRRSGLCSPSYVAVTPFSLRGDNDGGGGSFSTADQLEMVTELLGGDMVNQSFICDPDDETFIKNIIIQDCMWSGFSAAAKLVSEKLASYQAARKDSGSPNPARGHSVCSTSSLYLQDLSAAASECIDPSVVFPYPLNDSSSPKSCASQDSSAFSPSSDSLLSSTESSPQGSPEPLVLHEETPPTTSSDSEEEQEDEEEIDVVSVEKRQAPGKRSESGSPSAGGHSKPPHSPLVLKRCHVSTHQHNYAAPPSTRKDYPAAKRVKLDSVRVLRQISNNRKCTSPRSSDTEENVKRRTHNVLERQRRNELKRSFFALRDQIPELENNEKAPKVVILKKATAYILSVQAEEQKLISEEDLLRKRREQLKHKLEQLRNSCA
Outline: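 Multiplexed cis-reporter transcription in HepG2 cells after 24 h chemical treatment. Reporter mRNA measured by RT-PCR and capillary electrophoresis fluorescence; activity fitted bidirectionally against DMSO control.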

[3] = ATG_NF_kB_CIS: Attagene CIS-FACTORIAL HepG2 Assay for human Nuclear Factor Kappa B (NF-kB) (AID 2282991); details: HepG2 Attagene cis-factorial NF-kB reporter mRNA; actives raise or lower the signal
Outline: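 After 24 h compound incubation, transfected HepG2 cells yield total RNA; reporter cDNA is PCR-amplified, end-labelled with 6-FAM, HpaI-digested and analysed on a genetic analyser. Endogenous factor activity, DMSO-referenced bidirectional fit.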

[4] = ATG_NRF2_ARE_CIS: Attagene CIS-FACTORIAL HepG2 Assay for human Nuclear Factor Erythroid 2 Related Factor 2 (NFR2) response to Antioxidant Response Elements (ARE) (AID 2282992); details: HepG2 Attagene ARE/NRF2 reporter, transcription factor activity; actives raise or lower the signal
Outline: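 Endogenous transcription factor activity read out as reporter transcript levels (RT-PCR plus capillary electrophoresis, fluorescence) in transiently transfected HepG2 cells. Measured at 24 h after dosing; gain or loss of signal fitted versus DMSO.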

[5] = ATG_Oct_MLP_CIS: Attagene CIS-FACTORIAL HepG2 Assay for human Octamer-Binding Transcription Factor (Oct) (AID 2282993); details: HepG2 Attagene cis-factorial Oct reporter, mRNA; actives raise or lower the signal
Outline: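 HepG2 cells transiently transfected with cis-promoter-driven multiplexed reporter transcription units, dosed for 24 h. Reporter mRNA quantified by RT-PCR, fluorescent labelling, HpaI digestion and capillary electrophoresis; bidirectional fits versus DMSO baseline.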

[6] = biological target: human Peroxisome Proliferator-activated Receptor alpha (PPARa), PPARA (gene 5465) (UniProt Q07869); test: ATG_PPARa_TRANS: Attagene TRANS-FACTORIAL HepG2 Assay for human Peroxisome Proliferator-activated Receptor alpha (PPARa) (AID 2283001; active = hit-call score of the fitted dose curve at least 0.9, where 1 is the maximum;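 as to AC50: potency for gain of reporter signal over DMSO so agonist or activator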)
human Peroxisome Proliferator-activated Receptor alpha (PPARa), PPARA (gene 5465), sequence (Q07869 whole entry, looked up, the tested form may be a part): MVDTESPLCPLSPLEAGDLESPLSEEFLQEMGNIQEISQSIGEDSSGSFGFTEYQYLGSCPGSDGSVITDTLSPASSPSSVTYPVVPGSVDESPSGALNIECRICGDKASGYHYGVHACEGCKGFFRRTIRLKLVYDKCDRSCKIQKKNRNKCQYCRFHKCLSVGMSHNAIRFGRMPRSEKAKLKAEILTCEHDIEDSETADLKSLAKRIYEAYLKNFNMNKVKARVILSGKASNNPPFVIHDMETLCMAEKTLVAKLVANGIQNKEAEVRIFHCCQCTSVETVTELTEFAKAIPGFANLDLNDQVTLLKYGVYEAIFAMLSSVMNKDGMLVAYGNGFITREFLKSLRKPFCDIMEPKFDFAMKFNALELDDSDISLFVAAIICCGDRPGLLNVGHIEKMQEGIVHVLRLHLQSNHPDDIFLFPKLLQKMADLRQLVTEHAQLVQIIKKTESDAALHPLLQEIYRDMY
Outline: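 Exposure: 24 h, transiently transfected HepG2 cells. Endpoint: GAL4-UAS reporter mRNA, RT-PCR with capillary electrophoresis fluorescence. Baseline: DMSO; increases fitted.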

[7] = biological target: Peroxisome proliferator-activated receptor gamma (Homo sapiens) (UniProt P37231); test: ATG_PPARg_TRANS: Attagene TRANS-FACTORIAL HepG2 Assay for human Peroxisome Proliferator-activated Receptor-gamma (PPARg) (AID 2283007; active = hit-call score of the fitted dose curve at least 0.9, where 1 is the maximum)
Peroxisome proliferator-activated receptor gamma (Homo sapiens), sequence (P37231 whole entry, looked up, the tested form may be a part): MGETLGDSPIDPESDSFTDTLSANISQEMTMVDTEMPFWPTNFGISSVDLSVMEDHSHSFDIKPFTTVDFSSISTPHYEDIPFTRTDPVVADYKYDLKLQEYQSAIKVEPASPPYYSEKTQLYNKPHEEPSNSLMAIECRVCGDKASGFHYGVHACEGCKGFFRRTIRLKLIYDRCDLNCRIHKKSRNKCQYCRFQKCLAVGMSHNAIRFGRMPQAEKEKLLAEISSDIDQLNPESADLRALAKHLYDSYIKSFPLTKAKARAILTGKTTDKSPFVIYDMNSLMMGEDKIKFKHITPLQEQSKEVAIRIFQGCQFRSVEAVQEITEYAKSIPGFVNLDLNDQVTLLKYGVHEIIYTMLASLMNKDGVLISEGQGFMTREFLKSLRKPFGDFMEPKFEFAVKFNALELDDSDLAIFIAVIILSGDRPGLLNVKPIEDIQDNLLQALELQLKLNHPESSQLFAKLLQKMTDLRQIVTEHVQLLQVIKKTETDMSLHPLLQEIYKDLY
Outline: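 Liver-derived HepG2 cells expressing an exogenous NR-Gal4 chimera alongside GAL4-UAS reporter genes; 24 h exposure. Fluorescence of reporter RT-PCR products, separated by capillary electrophoresis, gives mRNA induction relative to DMSO.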

[8] = biological target: Nuclear receptor subfamily 1 group I member 2 (Homo sapiens) (UniProt O75469); test: ATG_PXR_TRANS: Attagene TRANS-FACTORIAL HepG2 Assay for human Pregnane X Receptor (PXR) (AID 2283008; active = hit-call score of the fitted dose curve at least 0.9, where 1 is the maximum)
Nuclear receptor subfamily 1 group I member 2 (Homo sapiens), sequence (O75469 whole entry, looked up, the tested form may be a part): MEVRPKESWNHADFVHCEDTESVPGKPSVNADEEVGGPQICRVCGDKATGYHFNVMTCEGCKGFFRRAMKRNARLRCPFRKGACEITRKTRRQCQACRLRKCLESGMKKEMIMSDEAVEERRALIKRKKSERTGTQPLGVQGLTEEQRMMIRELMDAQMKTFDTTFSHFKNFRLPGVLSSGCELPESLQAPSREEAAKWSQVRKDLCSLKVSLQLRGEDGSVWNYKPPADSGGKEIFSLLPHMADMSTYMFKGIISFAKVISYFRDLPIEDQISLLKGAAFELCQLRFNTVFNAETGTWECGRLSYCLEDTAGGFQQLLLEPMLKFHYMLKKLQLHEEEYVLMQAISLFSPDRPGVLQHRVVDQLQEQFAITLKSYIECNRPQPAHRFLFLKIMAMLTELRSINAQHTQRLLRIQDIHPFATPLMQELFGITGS
Outline: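 Transactivation by exogenous PXR–GAL4 fusion measured as reporter transcript induction after 24 h compound treatment of transfected human HepG2 cells. Read-out via RT-PCR and capillary electrophoresis of labelled fragments, fitted upward relative to DMSO.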

[9] = biological target: human Retinoic Acid Receptor gamma (RARg), RARG (gene 5916) (UniProt P13631); test: ATG_RARg_TRANS: Attagene TRANS-FACTORIAL HepG2 Assay for human Retinoic Acid Receptor gamma (RARg) (AID 2283009; active = hit-call score of the fitted dose curve at least 0.9, where 1 is the maximum)
human Retinoic Acid Receptor gamma (RARg), RARG (gene 5916), sequence (P13631 whole entry, looked up, the tested form may be a part): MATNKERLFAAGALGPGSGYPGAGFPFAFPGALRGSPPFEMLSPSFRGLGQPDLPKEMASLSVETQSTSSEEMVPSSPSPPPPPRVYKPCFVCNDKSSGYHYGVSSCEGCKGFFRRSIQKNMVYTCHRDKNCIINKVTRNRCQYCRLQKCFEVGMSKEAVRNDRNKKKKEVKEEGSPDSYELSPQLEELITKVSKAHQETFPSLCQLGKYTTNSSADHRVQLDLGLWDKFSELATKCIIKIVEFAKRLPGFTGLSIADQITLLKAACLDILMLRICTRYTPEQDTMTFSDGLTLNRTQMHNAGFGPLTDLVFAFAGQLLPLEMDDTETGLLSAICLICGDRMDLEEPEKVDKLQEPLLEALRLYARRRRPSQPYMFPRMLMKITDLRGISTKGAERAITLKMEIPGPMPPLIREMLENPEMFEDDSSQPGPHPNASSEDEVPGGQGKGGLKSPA
Outline: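 Gain-of-signal relative to DMSO is reported from fluorescent capillary electrophoresis of RT-PCR reporter products. These came from HepG2 cells expressing transfected RARg-GAL4 chimeras with UAS reporters, harvested 24 h after dosing.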

[10] = biological target: Cellular tumor antigen p53 (Homo sapiens) (UniProt P04637); test: ATG_p53_CIS: Attagene CIS-FACTORIAL HepG2 Assay for human p53 Transcription Factor (AID 2282994); details: HepG2 p53 cis-element reporter, Attagene mRNA; actives raise or lower the signal
Cellular tumor antigen p53 (Homo sapiens), sequence (P04637 whole entry, looked up): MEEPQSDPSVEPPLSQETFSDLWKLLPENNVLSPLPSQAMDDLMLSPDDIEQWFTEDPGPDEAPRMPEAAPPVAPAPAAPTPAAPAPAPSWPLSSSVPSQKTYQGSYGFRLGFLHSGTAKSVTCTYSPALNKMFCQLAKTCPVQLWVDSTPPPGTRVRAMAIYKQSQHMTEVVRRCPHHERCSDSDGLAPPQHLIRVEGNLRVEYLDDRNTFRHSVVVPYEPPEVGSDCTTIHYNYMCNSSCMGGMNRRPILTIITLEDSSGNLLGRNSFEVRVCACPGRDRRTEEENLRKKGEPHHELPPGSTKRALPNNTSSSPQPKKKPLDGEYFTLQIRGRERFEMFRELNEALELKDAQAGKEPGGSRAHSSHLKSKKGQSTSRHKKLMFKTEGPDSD
Outline: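 Endogenous p53 activity read in transiently transfected HepG2 from a cis-element-driven reporter transcript after 24 h exposure. RNA reverse-transcribed, PCR-amplified, fluorescently labelled and sized by capillary electrophoresis; gain or loss fitted against DMSO baseline.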

[11] = biological target: human RAR-related Orphan Receptor beta (RORb), RORB (gene 6096) (UniProt Q92753); test: ATG_RORb_TRANS: Attagene TRANS-FACTORIAL HepG2 Assay for human RAR-related Orphan Receptor beta (RORb) (AID 2283010; active = hit-call score of the fitted dose curve at least 0.9, where 1 is the maximum)
human RAR-related Orphan Receptor beta (RORb), RORB (gene 6096), sequence (Q92753 whole entry, looked up, the tested form may be a part): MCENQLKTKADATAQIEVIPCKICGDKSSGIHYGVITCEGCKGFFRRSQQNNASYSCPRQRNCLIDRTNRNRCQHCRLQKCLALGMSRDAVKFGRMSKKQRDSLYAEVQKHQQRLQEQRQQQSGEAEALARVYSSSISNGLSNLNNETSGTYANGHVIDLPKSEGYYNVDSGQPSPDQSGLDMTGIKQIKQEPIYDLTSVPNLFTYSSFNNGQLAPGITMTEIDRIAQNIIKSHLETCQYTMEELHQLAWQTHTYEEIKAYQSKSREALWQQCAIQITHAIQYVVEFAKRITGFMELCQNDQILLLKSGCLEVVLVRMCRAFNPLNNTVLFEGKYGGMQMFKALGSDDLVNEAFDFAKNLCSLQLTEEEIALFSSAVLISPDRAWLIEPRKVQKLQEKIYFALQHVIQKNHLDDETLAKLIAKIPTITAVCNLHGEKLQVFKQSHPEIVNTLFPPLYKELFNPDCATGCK
Outline: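 Multiplexed transcription-factor reporter assay: HepG2 cells transiently carrying NR-Gal4/GAL4-UAS constructs, 24 h treatment, mRNA quantified by RT-PCR plus capillary electrophoresis fluorescence; activity scored as induction over DMSO.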

[12] = biological target: human Retinoic Acid Receptor beta (RARb), RARB (gene 5915) (UniProt P10826); test: ATG_RARb_TRANS: Attagene TRANS-FACTORIAL HepG2 Assay for human Retinoic Acid Receptor beta (AID 2283004; active = hit-call score of the fitted dose curve at least 0.9, where 1 is the maximum)
human Retinoic Acid Receptor beta (RARb), RARB (gene 5915), sequence (P10826 whole entry, looked up, the tested form may be a part): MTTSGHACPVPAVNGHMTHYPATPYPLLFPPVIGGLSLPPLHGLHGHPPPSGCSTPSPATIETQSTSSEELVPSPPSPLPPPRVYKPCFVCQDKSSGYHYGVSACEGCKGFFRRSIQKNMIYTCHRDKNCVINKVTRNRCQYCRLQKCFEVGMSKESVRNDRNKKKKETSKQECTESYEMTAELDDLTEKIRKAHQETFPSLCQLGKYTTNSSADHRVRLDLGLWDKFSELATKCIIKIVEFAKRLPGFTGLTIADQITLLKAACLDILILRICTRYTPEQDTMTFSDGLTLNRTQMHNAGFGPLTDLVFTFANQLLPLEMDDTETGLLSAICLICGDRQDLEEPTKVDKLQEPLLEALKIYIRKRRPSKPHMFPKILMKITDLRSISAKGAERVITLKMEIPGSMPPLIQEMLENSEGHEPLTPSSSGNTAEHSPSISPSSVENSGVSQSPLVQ
Outline: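 Induction of reporter mRNA from a chimeric RARb-Gal4 construct was measured by RT-PCR, FAM labelling, HpaI digestion and capillary electrophoresis. Measurements followed 24 h compound treatment of transiently transfected human HepG2 liver cells, with DMSO as baseline.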

[13] = biological target: Retinoic acid receptor alpha (Homo sapiens) (UniProt P10276); test: ATG_RARa_TRANS: Attagene TRANS-FACTORIAL HepG2 Assay for human Retinoic Acid Receptor alpha (RARa) (AID 2283005; active = hit-call score of the fitted dose curve at least 0.9, where 1 is the maximum)
Retinoic acid receptor alpha (Homo sapiens), sequence (P10276 whole entry, looked up, the tested form may be a part): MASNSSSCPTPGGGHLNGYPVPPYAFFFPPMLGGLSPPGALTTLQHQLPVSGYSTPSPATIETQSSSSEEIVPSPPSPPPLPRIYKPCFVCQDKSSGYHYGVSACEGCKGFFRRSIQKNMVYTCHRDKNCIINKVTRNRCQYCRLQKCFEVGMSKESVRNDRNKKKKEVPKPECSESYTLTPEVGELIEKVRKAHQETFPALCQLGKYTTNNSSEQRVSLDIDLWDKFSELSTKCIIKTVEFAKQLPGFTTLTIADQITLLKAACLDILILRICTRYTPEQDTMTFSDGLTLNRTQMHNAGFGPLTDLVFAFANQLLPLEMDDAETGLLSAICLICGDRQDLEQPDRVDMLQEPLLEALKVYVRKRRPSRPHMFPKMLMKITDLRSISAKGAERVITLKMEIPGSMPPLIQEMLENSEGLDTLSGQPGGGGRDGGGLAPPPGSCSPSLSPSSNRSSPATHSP
Outline: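 HepG2 cells transiently transfected with multiple reporter units expressing chimeric RARα-GAL4 fusion, with GAL4-UAS-driven reporters. After 24 h compound exposure, reporter mRNA induction quantified by RT-PCR and capillary electrophoresis with fluorescent labeling; gain-of-signal fitted relative to DMSO control.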

[14] = biological target: human Peroxisome Proliferator-activated Receptor delta (PPARd), PPARD (gene 5467) (UniProt Q03181); test: ATG_PPARd_TRANS: Attagene TRANS-FACTORIAL HepG2 Assay for human Peroxisome Proliferator-activated Receptor delta (PPARd) (AID 2283002; active = hit-call score of the fitted dose curve at least 0.9, where 1 is the maximum)
human Peroxisome Proliferator-activated Receptor delta (PPARd), PPARD (gene 5467), sequence (Q03181 whole entry, looked up, the tested form may be a part): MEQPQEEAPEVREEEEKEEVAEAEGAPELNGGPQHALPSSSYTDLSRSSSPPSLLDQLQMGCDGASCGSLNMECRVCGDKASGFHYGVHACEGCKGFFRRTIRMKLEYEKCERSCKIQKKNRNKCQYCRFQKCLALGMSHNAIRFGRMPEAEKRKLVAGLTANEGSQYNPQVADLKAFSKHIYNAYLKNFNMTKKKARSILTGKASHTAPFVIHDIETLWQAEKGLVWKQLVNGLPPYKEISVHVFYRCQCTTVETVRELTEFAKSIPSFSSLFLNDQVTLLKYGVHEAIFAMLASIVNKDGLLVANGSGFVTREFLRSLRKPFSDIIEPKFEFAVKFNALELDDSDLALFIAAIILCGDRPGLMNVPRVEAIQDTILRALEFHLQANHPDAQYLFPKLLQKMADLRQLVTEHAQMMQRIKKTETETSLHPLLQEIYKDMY
Outline: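 Multiplexed trans-activation format: HepG2 liver cells expressing exogenous NR-Gal4 chimeras and GAL4-UAS reporters were exposed for 24 h. Reporter mRNA was detected by RT-PCR with capillary electrophoresis fluorescence; activity fitted as gain of signal relative to DMSO.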

Measured: AC50

CCCCCCCCCCCC(=O)OCC(O)CO (stereo not given)
active: [3] 100 µM | [4] 100 µM | [6] 100 µM | [7] 100 µM
inactive: [1] | [2] | [5] | [8] | [9]

C1CCCCC1
inactive: [1] | [2] | [3] | [4] | [5] | [10] | [8] | [11]

COc1ccc(CCO)cc1
not listed: [8] | [10] | [11] | [13] | [14]
inactive: all other assays above

CC(=O)NCCO
not listed: [6] | [7] | [12] | [13] | [14]
inactive: all other assays above

Cc1ccc(-c2ccccc2)cc1
inactive: [1] | [2] | [3] | [4] | [5] | [10] | [8]

C=C(C)C1CC=C(C)C(=O)C1 (stereo not given)
not listed: [9] | [10] | [11] | [12] | [14]
inactive: all other assays above

COC(=O)c1ccc(C)cc1C1=NC(C)(C(C)C)C(=O)N1 (stereo not given) (tested in a mixture with another compound)
inactive: [1] | [2] | [3] | [4] | [5] | [10] | [13] | [8]

CC(C)=CCCC(C)CC(=O)O (stereo not given)
not listed: [9] | [10] | [11] | [12] | [13]
inactive: all other assays above

CC1=CC[C@@]23C[C@@H]1C(C)(C)[C@@H]2CC[C@H]3C
active: [4] 100 µM
not listed: [6] | [9] | [12] | [13] | [14]
inactive: all other assays above

CC1(C)O[C@@H]2[C@@H](CO[C@@]3(COS(N)(=O)=O)OC(C)(C)O[C@@H]23)O1
inactive: [1] | [2] | [3] | [4] | [5] | [10] | [7] | [8]
